The supplement of paper PMC10849652
The full data set covers some 7,900 targets. This sample favours those with a hit. About 0.6% of all pairs of compound and target were hits. A number with no mark means an inactive call.

Tests used:
Test in all cases: log2 fold change, soluble protein after heating vs DMSO (PISA); higher = thermal stabilisation; K562 cells, 10 uM, 30 min; active = over 0.2 and 3.5 SD of the protein, either way, in both replicates (recomputed)
[1] = compound: CC1=C(C=C(C=C1)NC(=O)C2=CC(=CC=C2)C(C)(C)C#N)NC3=CC4=C(C=C3)N=CN(C4=O)C
Summary of the method: (§1)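 Soluble protein was defined as the supernatant after 21,000xg for 90 min. It came from K562 cells at 2×10^6 cells/mL given 10 μM compound for 30 min, heated in aliquots for 3 min across 48°C-58°C, pooled, and extracted in PBS with 0.5% NP-40 at 4°C, and was quantified by TMTpro 16plex LC-MS/MS with equalised channel sums. Thermal stability against control samples, from duplicates, is reported as log2 fold change.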

[2] = compound: CC1=C(C=C(C=C1)NC(=O)C2=CC(=CC=C2)N(C)C)NC(=O)C3=CC=C(C=C3)O
Summary of the method: as §1

[3] = compound: CC1=CC=C(C=C1)SC2=C3C=C(SC3=CN=C2)C(=O)N
Summary of the method: as §1

[4] = compound: CC1=NC(=CC=C1)C2=C(N=C(N2)C(C)(C)C)C3=CC4=NC=CN=C4C=C3
Summary of the method: as §1

Nexturastat A = compound: CCCCN(Cc1ccc(C(=O)NO)cc1)C(=O)Nc1ccccc1 [Nexturastat A]
Summary of the method: as §1

vemurafenib = compound: CCCS(=O)(=O)Nc1ccc(F)c(C(=O)c2c[nH]c3ncc(-c4ccc(Cl)cc4)cc23)c1F [vemurafenib]
Summary of the method: as §1

[5] = compound: CCCS(=O)(=O)Nc1ccc(F)c(C(=O)c2c[nH]c3ncc(Cl)cc23)c1F
Summary of the method: as §1

[6] = compound: CCCc1cc(C)[nH]c(=O)c1CNC(=O)c1cc(-c2ccnc(N3CCN(C)CC3)c2)cc2c1cnn2C(C)C
Summary of the method: as §1

givinostat = compound: CCN(CC)Cc1ccc2cc(COC(=O)Nc3ccc(C(=O)NO)cc3)ccc2c1 [givinostat]
Summary of the method: as §1

barasertib = compound: CCN(CCCOc1ccc2c(Nc3cc(CC(=O)Nc4cccc(F)c4)[nH]n3)ncnc2c1)CCOP(=O)(O)O [barasertib]
Summary of the method: as §1

[7] = compound: CC[C@@H]1C(=O)N(C)c2cnc(Nc3ccc(C(=O)NC4CCN(C)CC4)cc3OC)nc2N1C1CCCC1
Summary of the method: as §1

volasertib = compound: CC[C@@H]1C(=O)N(C)c2cnc(Nc3ccc(C(=O)N[C@H]4CC[C@H](N5CCN(CC6CC6)CC5)CC4)cc3OC)nc2N1C(C)C [volasertib]
Summary of the method: as §1

[8] = compound: CC[C@H](C)N1C=C(C2=C(C=C(C=C21)C3=CN=C(C=C3)N4CCNCC4)C(=O)NCC5=C(C=C(NC5=O)C)C)C
Summary of the method: as §1

epoxomicin = compound: CC[C@H](C)[C@@H](C(=O)N[C@@H]([C@@H](C)O)C(=O)N[C@@H](CC(C)C)C(=O)[C@]1(CO1)C)NC(=O)[C@H]([C@@H](C)CC)N(C)C(=O)C [epoxomicin]
Summary of the method: as §1

[9] = compound: CCn1c(C(=O)N(C2CC2)C2CC2)cc2c3c(ncn3C)c(Nc3cc(C)n(C)n3)nc21
Summary of the method: as §1

[10] = compound: CCn1cc(-c2ccnc3[nH]c(-c4cccc(CN(C)C)c4)cc23)c(-c2ccc(NC(=O)N(C)C)cc2)n1
Summary of the method: as §1

[11] = compound: CN(C)CC(=O)Nc1ccc2[nH]c(=O)c3ccccc3c2c1
Summary of the method: as §1

rosiglitazone = compound: CN(CCOC1=CC=C(C=C1)C[C@H]2C(=O)NC(=O)S2)C3=CC=CC=N3 (racemic) [rosiglitazone]
Summary of the method: as §1

[12] = compound: CN1C2=C(C3=C1C(=O)N(N=C3)CC4=CC(=CC=C4)N)SC(=C2)S(=O)C
Summary of the method: as §1

[13] = compound: CN1CCC(CNc2ccc3ncc(-c4cccc(OC(F)(F)F)c4)n3n2)CC1
Summary of the method: as §1

Sequence of UniProt P54707 (P54707 whole entry, looked up): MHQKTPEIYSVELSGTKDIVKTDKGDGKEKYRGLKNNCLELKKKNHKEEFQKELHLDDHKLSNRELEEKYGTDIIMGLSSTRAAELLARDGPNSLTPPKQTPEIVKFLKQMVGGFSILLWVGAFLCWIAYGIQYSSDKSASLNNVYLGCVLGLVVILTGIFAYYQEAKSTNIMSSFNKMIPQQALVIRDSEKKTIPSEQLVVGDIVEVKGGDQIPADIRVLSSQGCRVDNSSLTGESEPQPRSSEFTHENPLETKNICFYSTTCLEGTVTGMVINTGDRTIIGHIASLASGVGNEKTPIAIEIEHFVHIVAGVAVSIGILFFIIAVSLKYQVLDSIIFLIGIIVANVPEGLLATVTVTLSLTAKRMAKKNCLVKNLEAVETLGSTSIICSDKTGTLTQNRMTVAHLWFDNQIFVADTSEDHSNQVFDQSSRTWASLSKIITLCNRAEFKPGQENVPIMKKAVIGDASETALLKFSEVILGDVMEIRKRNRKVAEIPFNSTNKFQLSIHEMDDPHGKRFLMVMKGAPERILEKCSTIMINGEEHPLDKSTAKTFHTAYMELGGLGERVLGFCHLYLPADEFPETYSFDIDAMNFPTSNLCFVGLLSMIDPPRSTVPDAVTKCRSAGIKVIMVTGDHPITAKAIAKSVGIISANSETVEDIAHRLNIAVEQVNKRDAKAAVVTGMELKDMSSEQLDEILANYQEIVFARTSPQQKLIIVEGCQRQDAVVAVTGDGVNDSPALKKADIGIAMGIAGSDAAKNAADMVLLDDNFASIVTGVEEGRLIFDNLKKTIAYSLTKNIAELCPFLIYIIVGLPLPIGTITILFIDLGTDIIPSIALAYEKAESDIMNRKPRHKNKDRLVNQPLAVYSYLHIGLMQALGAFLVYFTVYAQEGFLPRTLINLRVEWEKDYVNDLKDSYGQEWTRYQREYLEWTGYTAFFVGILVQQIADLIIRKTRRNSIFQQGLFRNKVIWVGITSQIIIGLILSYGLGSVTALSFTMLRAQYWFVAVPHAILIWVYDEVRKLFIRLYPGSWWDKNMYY
Sequence of UniProt Q9BTT0 (Q9BTT0 whole entry, looked up): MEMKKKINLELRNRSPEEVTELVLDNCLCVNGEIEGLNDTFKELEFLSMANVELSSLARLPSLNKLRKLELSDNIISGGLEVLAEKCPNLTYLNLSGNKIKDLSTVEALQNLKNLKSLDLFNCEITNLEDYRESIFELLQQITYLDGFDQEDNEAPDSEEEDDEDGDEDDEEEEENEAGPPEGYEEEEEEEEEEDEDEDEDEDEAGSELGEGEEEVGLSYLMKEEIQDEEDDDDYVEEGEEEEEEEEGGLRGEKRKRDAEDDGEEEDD
Sequence of UniProt Q10589 (Q10589 whole entry, looked up): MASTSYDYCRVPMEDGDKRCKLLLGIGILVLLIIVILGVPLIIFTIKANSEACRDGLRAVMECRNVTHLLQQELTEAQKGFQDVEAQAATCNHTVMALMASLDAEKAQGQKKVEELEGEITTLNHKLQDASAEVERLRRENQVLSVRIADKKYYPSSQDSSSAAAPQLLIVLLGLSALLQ
Sequence of UniProt Q9UKV5 (Q9UKV5 whole entry, looked up): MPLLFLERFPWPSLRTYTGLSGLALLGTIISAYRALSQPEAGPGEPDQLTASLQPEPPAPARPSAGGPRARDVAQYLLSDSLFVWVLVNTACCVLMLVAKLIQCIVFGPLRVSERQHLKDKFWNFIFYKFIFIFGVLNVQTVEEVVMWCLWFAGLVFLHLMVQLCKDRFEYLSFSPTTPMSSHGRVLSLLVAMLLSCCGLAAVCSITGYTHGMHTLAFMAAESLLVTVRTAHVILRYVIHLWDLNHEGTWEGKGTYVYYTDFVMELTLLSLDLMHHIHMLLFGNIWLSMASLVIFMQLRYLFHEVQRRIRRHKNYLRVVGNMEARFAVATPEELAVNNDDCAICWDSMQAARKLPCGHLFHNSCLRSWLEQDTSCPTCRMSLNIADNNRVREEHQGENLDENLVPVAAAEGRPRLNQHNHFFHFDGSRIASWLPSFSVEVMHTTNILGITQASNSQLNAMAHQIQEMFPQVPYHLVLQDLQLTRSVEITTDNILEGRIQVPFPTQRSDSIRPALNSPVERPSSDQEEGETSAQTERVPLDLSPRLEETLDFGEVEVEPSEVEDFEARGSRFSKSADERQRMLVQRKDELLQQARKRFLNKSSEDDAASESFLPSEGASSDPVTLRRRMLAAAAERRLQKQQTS
Sequence of UniProt Q9ULC5 (Q9ULC5 whole entry, looked up): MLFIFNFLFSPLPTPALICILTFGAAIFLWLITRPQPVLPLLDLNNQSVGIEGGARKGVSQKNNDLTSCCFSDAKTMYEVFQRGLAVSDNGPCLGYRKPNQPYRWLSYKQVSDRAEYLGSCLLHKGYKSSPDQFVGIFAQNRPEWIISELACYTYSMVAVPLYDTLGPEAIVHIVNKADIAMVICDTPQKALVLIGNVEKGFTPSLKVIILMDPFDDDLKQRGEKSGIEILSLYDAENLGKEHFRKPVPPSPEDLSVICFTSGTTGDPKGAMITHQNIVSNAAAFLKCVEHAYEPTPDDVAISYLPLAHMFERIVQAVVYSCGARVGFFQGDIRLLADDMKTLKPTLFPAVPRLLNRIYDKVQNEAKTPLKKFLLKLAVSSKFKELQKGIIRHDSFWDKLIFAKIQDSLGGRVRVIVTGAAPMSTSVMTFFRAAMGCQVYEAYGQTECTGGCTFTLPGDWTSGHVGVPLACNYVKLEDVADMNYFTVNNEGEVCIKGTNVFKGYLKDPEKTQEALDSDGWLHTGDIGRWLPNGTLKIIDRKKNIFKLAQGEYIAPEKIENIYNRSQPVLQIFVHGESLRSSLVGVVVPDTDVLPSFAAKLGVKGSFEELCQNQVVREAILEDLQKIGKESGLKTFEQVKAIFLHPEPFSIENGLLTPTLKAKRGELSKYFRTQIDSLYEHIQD
Sequence of UniProt P63010 (P63010 whole entry, looked up): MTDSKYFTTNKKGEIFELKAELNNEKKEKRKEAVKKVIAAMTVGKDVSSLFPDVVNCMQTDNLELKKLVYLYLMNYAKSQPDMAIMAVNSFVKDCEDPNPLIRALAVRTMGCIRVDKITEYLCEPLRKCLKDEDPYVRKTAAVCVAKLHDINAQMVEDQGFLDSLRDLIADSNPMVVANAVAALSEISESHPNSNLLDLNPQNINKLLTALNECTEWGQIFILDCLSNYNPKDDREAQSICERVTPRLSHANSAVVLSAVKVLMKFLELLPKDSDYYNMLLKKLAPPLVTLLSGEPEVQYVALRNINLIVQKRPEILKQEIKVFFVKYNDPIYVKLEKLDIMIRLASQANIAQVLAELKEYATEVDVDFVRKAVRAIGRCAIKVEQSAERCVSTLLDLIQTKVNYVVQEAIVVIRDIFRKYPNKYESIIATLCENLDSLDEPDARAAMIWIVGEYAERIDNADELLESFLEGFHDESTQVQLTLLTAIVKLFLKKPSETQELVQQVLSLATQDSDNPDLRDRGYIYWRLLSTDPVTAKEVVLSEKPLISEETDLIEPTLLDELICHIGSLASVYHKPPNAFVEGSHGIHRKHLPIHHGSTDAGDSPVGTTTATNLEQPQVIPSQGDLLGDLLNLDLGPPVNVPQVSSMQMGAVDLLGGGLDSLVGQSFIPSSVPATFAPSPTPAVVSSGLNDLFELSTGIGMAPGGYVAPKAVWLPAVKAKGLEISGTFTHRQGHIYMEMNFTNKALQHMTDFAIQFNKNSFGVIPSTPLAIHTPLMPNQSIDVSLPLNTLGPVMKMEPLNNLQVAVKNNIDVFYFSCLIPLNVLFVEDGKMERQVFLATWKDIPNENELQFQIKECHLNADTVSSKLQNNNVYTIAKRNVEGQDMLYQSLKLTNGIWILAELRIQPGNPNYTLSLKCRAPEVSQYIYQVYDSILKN
Sequence of UniProt Q9Y4P1 (Q9Y4P1 whole entry, looked up): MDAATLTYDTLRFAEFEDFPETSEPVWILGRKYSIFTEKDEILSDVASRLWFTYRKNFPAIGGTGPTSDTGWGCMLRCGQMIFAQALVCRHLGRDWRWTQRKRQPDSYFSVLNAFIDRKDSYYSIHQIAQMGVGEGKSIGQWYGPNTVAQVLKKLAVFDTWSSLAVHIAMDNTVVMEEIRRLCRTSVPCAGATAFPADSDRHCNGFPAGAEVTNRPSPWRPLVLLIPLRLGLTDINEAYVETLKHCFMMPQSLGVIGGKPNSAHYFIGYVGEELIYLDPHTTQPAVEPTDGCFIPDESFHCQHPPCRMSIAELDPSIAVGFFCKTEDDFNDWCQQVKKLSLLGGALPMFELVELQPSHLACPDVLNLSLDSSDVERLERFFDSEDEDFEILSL
Sequence of UniProt Q9UBL3 (Q9UBL3 whole entry, looked up): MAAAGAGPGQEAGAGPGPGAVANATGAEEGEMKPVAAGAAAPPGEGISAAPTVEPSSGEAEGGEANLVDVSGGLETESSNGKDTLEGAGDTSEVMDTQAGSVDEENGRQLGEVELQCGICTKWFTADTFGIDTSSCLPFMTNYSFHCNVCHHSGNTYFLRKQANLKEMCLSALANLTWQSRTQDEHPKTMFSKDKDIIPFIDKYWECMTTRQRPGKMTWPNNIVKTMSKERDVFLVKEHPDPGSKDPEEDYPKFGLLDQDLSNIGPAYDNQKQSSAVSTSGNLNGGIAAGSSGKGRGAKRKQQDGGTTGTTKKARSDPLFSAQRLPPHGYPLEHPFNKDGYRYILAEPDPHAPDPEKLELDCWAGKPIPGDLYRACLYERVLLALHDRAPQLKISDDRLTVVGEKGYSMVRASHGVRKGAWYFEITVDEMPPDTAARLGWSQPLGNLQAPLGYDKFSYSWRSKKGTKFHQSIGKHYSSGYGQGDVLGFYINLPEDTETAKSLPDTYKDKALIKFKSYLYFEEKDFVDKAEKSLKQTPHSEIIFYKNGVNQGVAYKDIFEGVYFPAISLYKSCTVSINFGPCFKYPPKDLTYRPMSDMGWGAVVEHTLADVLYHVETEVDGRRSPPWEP

Row | Target | log2 fold change [1] | log2 fold change [2] | log2 fold change [3] | log2 fold change [4] | log2 fold change (Nexturastat A) | log2 fold change (vemurafenib) | log2 fold change [5] | log2 fold change [6] | log2 fold change (givinostat) | log2 fold change (barasertib) | log2 fold change [7] | log2 fold change (volasertib) | log2 fold change [8] | log2 fold change (epoxomicin) | log2 fold change [9] | log2 fold change [10] | log2 fold change [11] | log2 fold change (rosiglitazone) | log2 fold change [12] | log2 fold change [13]
1 | AP2B1 isoform 2 (UniProt P63010) | 0.016 | 0.018 | 0.021 | 0.018 | 0.033 | 0.031 | 0.039 | -0.021 | 0.015 | -0.013 | 0.065 | -0.064 | -0.001 | -0.004 | 0.05 | -0.021 | -0.007 | -0.018 | -0.016 | 0.045
2 | AMFR (UniProt Q9UKV5) | -0.013 | 0.01 | -0.029 | -0.104 | -0.033 | 0.005 | 0.009 | -0.042 | 0.086 | 0.041 | -0.205 | -0.215 | 0.044 | 0.049 | -0.059 | 0 | -0.007 | 0.022 | 0.01 | -0.055
3 | ABCC5 (UniProt O15440) | 0.107 | -0.033 | 0.035 | -0.073 | 0.007 | -0.183 | -0.031 | 0.1 | 0.028 | 0.026 | -0.075 | 0.027 | 0.023 | -0.028 | 0.024 | -0.031 | -0.069 | -0.003 | 0.028 | 0.075
4 | ATP1A4 (UniProt Q13733) | 0.017 | 0.029 | 0.141 | 0.065 | -0.03 | -0.137 | -0.08 | -0.026 | -0.216 | 0 | 0.125 | 0.07 | -0.025 | 0.081 | -0.004 | -0.056 | -0.05 | 0.006 | -0.057 | 0.26 (active)
5 | BAP1 (UniProt Q92560) | -0.067 | -0.088 | -0.149 | -0.058 | 0.403 (active) | -0.089 | -0.055 | 0.085 | 0.495 (active) | -0.019 | -0.037 | 0.13 | 0 | -0.092 | -0.019 | 0.101 | -0.093 | 0.021 | 0.047 | 0.055
6 | AKT2 (UniProt P31751) | 0.018 | 0.033 | 0.006 | 0.019 | 0.069 | -0.007 | 0.015 | -0.017 | 0.069 | 0.079 | -0.017 | -0.253 | 0.128 | 0.079 | -0.061 | -0.175 | -0.026 | 0.082 | -0.038 | -0.119
7 | ACSL5 isoform 3 (UniProt Q9ULC5) | 0.106 | 0.061 | -0.025 | 0.088 | -0.009 | 0.001 | 0.083 | -0.019 | -0.023 | 0.013 | -0.013 | -0.088 | 0.029 | 0.005 | 0.03 | -0.068 | -0.084 | -0.009 | -0.216 | -0.361 (active)
8 | ARMC8 (UniProt Q8IUR7) | 0.017 | 0.039 | -0.049 | 0.006 | -0.002 | -0.017 | 0.027 | 0.065 | 0 | -0.025 | -0.055 | -0.14 | 0.053 | -0.008 | -0.005 | 0.003 | -0.007 | -0.029 | 0.053 | 0.043
9 | ANP32E (UniProt Q9BTT0) | 0.041 | -0.098 | 0.091 | -0.02 | -0.11 | 0.091 | 0.035 | -0.001 | 0.112 | 0.076 | -0.132 | -0.499 (active) | 0.04 | 0.054 | -0.085 | -0.128 | -0.051 | -0.025 | -0.058 | -0.147
10 | BST2 (UniProt Q10589) | 0.059 | 0.014 | -0.003 | -0.011 | 0.023 | 0 | -0.029 | -0.095 | 0.053 | -0.097 | 0.091 | 0.206 | -0.062 | -0.025 | -0.003 | 0.045 | -0.008 | -0.055 | 0 | 0.223 (active)
11 | ATG4B isoform 2 (UniProt Q9Y4P1) | -0.046 | -0.287 | 0.218 | -0.072 | 0.132 | 0.087 | -0.02 | 0.031 | 0.126 | 0.126 | -0.007 | -0.441 | 0.16 | -0.013 | 0.011 | 0.039 | 0.08 | 0.136 | 0.1 | -0.302
12 | BUB1B isoform 3 (UniProt O60566) | 0.004 | -0.031 | 0.059 | -0.014 | 0.087 | 0.058 | 0.14 | 0.043 | 0.118 | 0.034 | -0.127 | -0.66 (active) | 0.056 | 0.02 | -0.055 | 0.043 | 0.065 | 0.089 | 0.013 | -0.078
13 | ASH2L (UniProt Q9UBL3) | 0.018 | -0.047 | 0.003 | 0.01 | -0.003 | 0.057 | 0.071 | -0.022 | 0.031 | 0.007 | -0.117 | -0.327 (active) | 0.079 | 0.041 | -0.017 | -0.012 | -0.003 | -0.004 | 0.001 | -0.012
14 | BMP2K (UniProt Q9NSY1) | 0.01 | 0.033 | -0.017 | -0.011 | 0.126 | 0.011 | 0.01 | -0.04 | 0.007 | -0.014 | 0.13 | 0.115 | -0.02 | -0.053 | 0.269 | 0.023 | -0.058 | -0.044 | 0.008 | 0.656 (active)
15 | ACACB (UniProt O00763) | -0.037 | 0.01 | 0.006 | -0.065 | 0.344 | 0.108 | 0.012 | 0.152 | 0.149 | 0.06 | -0.006 | -0.468 | 0.083 | -0.1 | -0.194 | 0.086 | 0.061 | 0.167 | 0.308 | 0.104
16 | ATP12A isoform 2 (UniProt P54707) | -0.001 | -0.006 | 0 | 0.005 | -0.132 | -0.03 | -0.072 | -0.021 | -0.009 | 0.015 | 0.081 | 0 | -0.029 | 0.013 | 0.04 | -0.031 | -0.047 | 0.015 | -0.085 | 0.242 (active)
